According to PubChem BioAssay (Tox21):
Results filed as inconclusive are left out. The source made the active and inactive calls. Unless noted, calls follow the shape of the full dose curve.

Key:
[1] = Nuclear factor erythroid 2-related factor 2/antioxidant responsive element (Nrf2/ARE) small molecule agonists: qHTS cell viability counter screen in human keratinocytes (AID 1919968; active = well fitted curve in the direction sought with a large enough effect in the repeat runs; an effect the other way counts as inactive or inconclusive; also: nearly all actives have a fitted effect of over 55% in size; also: potency is read from the fitted curve at half-maximal effect)
Procedure, shortened: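 Cytotoxicity was multiplexed with the Nrf2/ARE luciferase assay in the same wells. Stably transfected HaCaT keratinocytes were treated with test compounds for 23 h at 37 C. Cell viability was then measured by CellTiter-Fluor fluorescence.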

[2] = target: Gonadotropin-releasing hormone receptor (Homo sapiens) (UniProt P30968); assay: Human gonadotropin-releasing hormone receptor (GnRHR) small molecule agonists, calcium flux assay in GnRHR-HEK293 cells (AID 1920063); also: nearly all actives have a fitted effect of over 35% in size
Gonadotropin-releasing hormone receptor (Homo sapiens), sequence (P30968 whole entry, looked up): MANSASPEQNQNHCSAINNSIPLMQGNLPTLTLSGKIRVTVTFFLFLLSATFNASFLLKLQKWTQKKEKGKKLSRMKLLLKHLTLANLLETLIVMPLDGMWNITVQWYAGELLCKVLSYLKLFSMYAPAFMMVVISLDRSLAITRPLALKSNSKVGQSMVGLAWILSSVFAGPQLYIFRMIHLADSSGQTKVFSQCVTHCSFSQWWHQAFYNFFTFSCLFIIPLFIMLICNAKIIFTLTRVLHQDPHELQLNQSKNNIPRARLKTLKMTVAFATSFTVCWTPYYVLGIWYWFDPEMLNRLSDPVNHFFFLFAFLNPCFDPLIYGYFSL
Procedure, shortened: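 Agonist activity was measured as intracellular calcium flux in HEK293 cells engineered to stably express human GnRHR. After dye loading for 1 hour at 37 C, compounds in DMSO were added and fluorescence was followed for 3 minutes.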

[3] = target: KiSS-1 receptor (Homo sapiens) (UniProt Q969F8); assay: Human kisspeptin (KISS1R) small molecule agonists, calcium flux assay in KISS1R-HEK293 cells (AID 1920064; active = well fitted curve in the direction sought with a large enough effect in the repeat runs; an effect the other way counts as inactive or inconclusive)
KiSS-1 receptor (Homo sapiens), sequence (Q969F8 whole entry, looked up): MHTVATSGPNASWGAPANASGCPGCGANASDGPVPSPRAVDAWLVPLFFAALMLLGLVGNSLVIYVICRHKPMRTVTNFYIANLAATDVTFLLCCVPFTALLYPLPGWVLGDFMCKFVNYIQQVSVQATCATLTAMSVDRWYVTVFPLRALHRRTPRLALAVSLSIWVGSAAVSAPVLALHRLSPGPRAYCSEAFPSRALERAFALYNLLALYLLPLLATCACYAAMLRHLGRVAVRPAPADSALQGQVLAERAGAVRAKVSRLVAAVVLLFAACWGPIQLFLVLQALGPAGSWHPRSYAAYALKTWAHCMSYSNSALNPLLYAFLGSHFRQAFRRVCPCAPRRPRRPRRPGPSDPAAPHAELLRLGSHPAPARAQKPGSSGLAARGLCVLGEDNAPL
Procedure, shortened: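 Agonist activity is monitored as intracellular calcium rise in engineered HEK293 cells carrying human KISS1R. Cells are dye-loaded for 1 h at 37 C before compound addition, and fluorescence is recorded for 3 min.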

[4] = p53 small molecule agonists, cell-based qHTS assay with human liver microsomes (AID 1963577)
Procedure, shortened: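 Cells carrying a p53-responsive bla reporter were rested 5 h (37 C, 5% CO2) before compound transfer. Human liver microsomes plus NADPH, 0.5 mg/mL final apiece, supplied metabolism during the 16 h 37 C exposure.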

[5] = p53 small molecule agonists, cell-based qHTS assay with rat liver microsomes (AID 1963578)
Procedure, shortened: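 Fluorescence from a beta-lactamase reporter under a p53 response element was measured after cells had been incubated 16 h at 37 C with test compound and rat liver microsomes plus NADPH (0.5 mg/mL final each).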

[6] = p53 small molecule agonists, cell-based qHTS assay with human liver microsomes: qHTS cell viability counter screen (AID 1963579); also: nearly all actives have a fitted effect of over 45% in size
Procedure, shortened: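 Seed p53RE-bla cells at 4,000 per well; incubate 5 h at 37 C; add compound, human liver microsomes and NADPH; incubate 16 h at 37 C; add CellTiter-Glo; after 30 min at room temperature, read luminescence.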

[7] = p53 small molecule agonists, cell-based qHTS assay: qHTS cell viability counter screen (AID 1963581); also: nearly all actives have a fitted effect of over 45% in size
Procedure, shortened: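 Viability was counter-screened in parallel with the p53 agonist reporter by measuring intracellular ATP luminescence in the same HCT-116 p53RE-bla wells after 16 h compound treatment at 37 C.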

[8] = p53 small molecule agonists, cell-based qHTS assay (AID 1963582; active = well fitted activation curve with a large enough effect in the signal ratio in the repeat runs, not every such curve was filed as active; the % refers to the signal ratio)
Procedure, shortened: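 Cells carrying a p53-responsive bla reporter are treated with test compounds for 16 h at 37 C; beta-lactamase activity is then detected with LiveBLAzer B/G FRET substrate after 2 h at room temperature.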

[9] = target: 5-hydroxytryptamine receptor 2A (Homo sapiens) (UniProt P28223); assay: 5-hydroxytryptamine receptor 2A (HTR2A) small molecule antagonists, cell-based qHTS assay (AID 1963586); also: nearly all actives have a fitted effect of over 45% in size; also: potency is read from the fitted curve at half-maximal effect
5-hydroxytryptamine receptor 2A (Homo sapiens), sequence (P28223 whole entry, looked up): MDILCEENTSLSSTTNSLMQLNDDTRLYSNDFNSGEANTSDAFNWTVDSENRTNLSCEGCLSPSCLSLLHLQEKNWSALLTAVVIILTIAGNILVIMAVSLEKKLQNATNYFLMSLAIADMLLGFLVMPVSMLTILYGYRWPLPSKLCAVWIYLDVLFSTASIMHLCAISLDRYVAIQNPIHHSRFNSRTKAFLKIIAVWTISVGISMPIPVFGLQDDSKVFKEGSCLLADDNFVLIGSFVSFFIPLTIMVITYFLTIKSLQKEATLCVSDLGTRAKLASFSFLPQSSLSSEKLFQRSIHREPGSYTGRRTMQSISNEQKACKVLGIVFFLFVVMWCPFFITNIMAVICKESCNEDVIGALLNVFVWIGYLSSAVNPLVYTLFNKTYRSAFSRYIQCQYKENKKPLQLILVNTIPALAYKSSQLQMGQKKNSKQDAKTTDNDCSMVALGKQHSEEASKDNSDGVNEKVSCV
Procedure, shortened: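 CHO cells stably expressing human HTR2A were plated for 18 h at 37 C, then loaded with calcium dye for 1 h. Compounds were preincubated 5 min at room temperature before DOI (4 nM solution) was added. Kinetic fluorescence was read for 3 min.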

[10] = target: 5-hydroxytryptamine receptor 2A (Homo sapiens) (UniProt P28223); assay: 5-hydroxytryptamine receptor 2A (HTR2A) small molecule agonists, cell-based qHTS assay (AID 1963587); also: nearly all actives have a fitted effect of over 30% in size
Procedure, shortened: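 Kinetic calcium-flux fluorescence (2 min, 1 sec intervals) after compound addition in agonist mode. HTR2A-CHO cells were cultured 18 h, then dye-loaded 1 h at 37 C.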

[11] = target: Muscarinic acetylcholine receptor M1 (Homo sapiens) (UniProt P11229); assay: Cholinergic receptor muscarinic 1 (CHRM1) small molecule antagonists, cell-based qHTS assay (AID 1963588); also: nearly all actives have a fitted effect of over 40% in size
Muscarinic acetylcholine receptor M1 (Homo sapiens), sequence (P11229 whole entry, looked up): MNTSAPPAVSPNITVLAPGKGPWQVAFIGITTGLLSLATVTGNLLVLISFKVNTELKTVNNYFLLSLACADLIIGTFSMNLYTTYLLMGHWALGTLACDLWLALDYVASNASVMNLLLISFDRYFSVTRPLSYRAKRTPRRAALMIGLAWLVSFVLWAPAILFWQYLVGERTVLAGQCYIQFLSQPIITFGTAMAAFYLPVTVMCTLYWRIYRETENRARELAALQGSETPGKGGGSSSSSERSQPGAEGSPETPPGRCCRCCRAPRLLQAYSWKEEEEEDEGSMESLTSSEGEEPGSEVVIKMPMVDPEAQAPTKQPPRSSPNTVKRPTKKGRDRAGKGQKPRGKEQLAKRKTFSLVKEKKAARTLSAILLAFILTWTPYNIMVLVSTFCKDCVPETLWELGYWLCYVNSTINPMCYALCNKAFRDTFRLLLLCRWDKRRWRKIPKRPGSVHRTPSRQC
Procedure, shortened: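 Compounds were tested at 15 concentrations in three independent runs. Dye-loaded CHRM1-CHO cells were exposed 5 min at room temperature before stimulation by acetylcholine added at 50nM. Intracellular calcium was read kinetically on FDSS for 3 min.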

[12] = target: Muscarinic acetylcholine receptor M1 (Homo sapiens) (UniProt P11229); assay: Cholinergic receptor muscarinic 1 (CHRM1) small molecule agonists, cell-based qHTS assay (AID 1963589); also: nearly all actives have a fitted effect of over 35% in size
Procedure, shortened: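 Cells were plated and incubated 18 h at 37 C/5% CO2, loaded with calcium dye for 1 h at 37 C, then treated with compounds in DMSO. Fluorescence was recorded kinetically at 1 sec intervals.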

[13] = cAMP Responsive Elements (CRE) small molecule agonists, cell-based qHTS assay (AID 1963590)
Procedure, shortened: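 Cells carrying a CRE-driven beta-lactamase reporter (HEK 293T) are seeded, incubated overnight (18 h), and treated with test compounds for 3 h at 37 C; reporter activity is then detected with a FRET substrate after 2 h at room temperature.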

[14] = cAMP Responsive Elements (CRE) small molecule antagonists, cell-based qHTS assay (AID 1963591; active = well fitted inhibition curve with a large enough effect in the signal ratio in the repeat runs, not every such curve was filed as active; the % refers to the signal ratio)
Procedure, shortened: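 Cells (CRE-bla HEK 293T, DMEM with 10% dialyzed FBS and 25 mM HEPES) are seeded and incubated 18 h. Compounds are added with NKH477 agonist at 0.25 uM final for 3 h, then FRET substrate for 2 h.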

[15] = target: Beta-2 adrenergic receptor (Homo sapiens) (UniProt P07550); assay: Adrenergic beta2 receptor (ADRB2) small molecule antagonists, cell-based qHTS assay (AID 1963592); also: series mostly up to about 92 µM; nearly all actives have a fitted effect of over 50% in size
Beta-2 adrenergic receptor (Homo sapiens), sequence (P07550 whole entry, looked up): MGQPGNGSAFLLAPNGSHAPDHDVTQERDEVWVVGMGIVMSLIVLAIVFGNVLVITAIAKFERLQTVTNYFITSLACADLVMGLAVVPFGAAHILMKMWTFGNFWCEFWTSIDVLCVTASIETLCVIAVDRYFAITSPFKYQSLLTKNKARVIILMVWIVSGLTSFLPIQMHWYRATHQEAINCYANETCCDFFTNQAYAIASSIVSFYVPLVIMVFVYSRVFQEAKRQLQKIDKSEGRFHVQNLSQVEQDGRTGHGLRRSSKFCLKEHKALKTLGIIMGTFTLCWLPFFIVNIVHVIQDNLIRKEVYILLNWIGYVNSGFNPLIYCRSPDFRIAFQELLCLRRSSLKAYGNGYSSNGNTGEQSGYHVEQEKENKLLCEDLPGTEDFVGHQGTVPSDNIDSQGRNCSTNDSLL
Procedure, shortened: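 Assay format: CHO-ADRB2 cells, 18-20hr seeding at 37C/5% CO2, then compound plus 1nM isoproterenol agonist mix for 0.5hr RT. Homogeneous time-resolved fluorescence cAMP detection after 1hr, expressed as 665/615 nm ratio.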

[16] = target: D(2) dopamine receptor (Homo sapiens) (UniProt P14416); assay: Dopamine D2 receptor (DRD2) small molecule agonists, cell-based qHTS assay (AID 1963594); also: nearly all actives have a fitted effect of over 35% in size
D(2) dopamine receptor (Homo sapiens), sequence (P14416 whole entry, looked up): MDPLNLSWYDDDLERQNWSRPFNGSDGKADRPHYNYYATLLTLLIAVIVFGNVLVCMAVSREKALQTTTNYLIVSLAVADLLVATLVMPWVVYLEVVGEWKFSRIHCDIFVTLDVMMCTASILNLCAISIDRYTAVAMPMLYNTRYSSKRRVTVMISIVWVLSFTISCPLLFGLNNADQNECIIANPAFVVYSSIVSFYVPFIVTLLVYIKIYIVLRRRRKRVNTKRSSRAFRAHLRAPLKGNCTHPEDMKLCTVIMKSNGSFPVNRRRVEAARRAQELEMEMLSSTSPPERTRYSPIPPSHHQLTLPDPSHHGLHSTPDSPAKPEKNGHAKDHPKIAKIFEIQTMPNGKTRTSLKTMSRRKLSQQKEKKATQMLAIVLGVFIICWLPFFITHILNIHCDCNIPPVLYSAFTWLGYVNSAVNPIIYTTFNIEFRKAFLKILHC
Procedure, shortened: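 cAMP accumulation in DRD2-HEK293 cells measured by HTRF after 1 h detection; compounds added 10 min before NKH477 (200nM […]) forskolin-analogue stimulation, 30 min at room temperature, with Ro20-1724 present at 0.1 mM final.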

[17] = target: D(2) dopamine receptor (Homo sapiens) (UniProt P14416); assay: Dopamine D2 receptor (DRD2) small molecule antagonists, cell-based qHTS assay (AID 1963595; active = well fitted inhibition curve with a large enough effect in the signal ratio in the repeat runs, with a control signal flat; the % refers to the signal ratio)
Procedure, shortened: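 Antagonist mode in DRD2-HEK293 cells: after compound addition with 0.1 mM Ro20-1724, cells received quinpirole (12 nM) and NKH477 (200 nM) for 30 min at room temperature; HTRF cAMP read after 1 h detection.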

[18] = p53 small molecule agonists, cell-based qHTS assay with rat liver microsomes: qHTS cell viability counter screen (AID 1963580); also: nearly all actives have a fitted effect of over 45% in size
Procedure, shortened: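 Rat liver microsome (0.5 mg/mL final) and NADPH (0.5 mg/mL final) co-incubation with compounds for 16 h at 37 C on HCT-116 p53RE-bla cells; cytotoxicity taken from intracellular ATP luminescence.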

[19] = target: Beta-2 adrenergic receptor (Homo sapiens) (UniProt P07550); assay: Adrenergic beta2 receptor (ADRB2) small molecule agonists, cell-based qHTS assay (AID 1963593);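 also: CHO cells stably overexpressing human ADRB2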
Procedure, shortened: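 CHO cells stably over-expressing ADRB2 were plated overnight at 37C, then dosed with compounds plus a stimulation mix containing 100uM IBMX and 25uM Ro-20-1724 for 0.5hr at room temperature. cAMP was measured by HTRF competition, 1hr.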

[20] = G protein-coupled receptor (GPCR) small molecule agonists, calcium flux assay: HEK293 wild type cell line counter screen (AID 1920065)
Procedure, shortened: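 Seed cells, incubate 18 h (37 C, 5% CO2); add calcium dye, 1 h at 37 C; pin-transfer compounds, ATP control or DMSO; read fluorescence 480/540 nm each second for 3 min.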
% is scaled to controls: 0 for no effect and ±100 for the full control effect.

CCCCCCCCCCCCCCCC(=O)OC/C=C(C)/C=C/C=C(C)/C=C/C1=C(C)CCCC1(C)C
inactive: Potency [1] | Potency [2] | Potency [3] | Potency [4] | Potency [5] | Potency [6] | Potency [7] | Potency [8] | Potency [9] | Potency [10] | Potency [11] | Potency [12] | Potency [13] | Potency [14] | Potency [15] | Potency [16] | Potency [17]

Cc1ccc([N+](=O)[O-])cc1Cl
inactive: Potency [1] | Potency [2] | Potency [3] | Potency [4] | Potency [5] | Potency [6] | Potency [18] | Potency [8] | Potency [9] | Potency [10] | Potency [11] | Potency [12] | Potency [13] | Potency [14] | Potency [15] | Potency [16] | Potency [17]

O=[N+]([O-])c1cccc(S(=O)(=O)O)c1
inactive: Potency [1] | Potency [2] | Potency [3] | Potency [4] | Potency [5] | Potency [6] | Potency [7] | Potency [8] | Potency [9] | Potency [10] | Potency [11] | Potency [15] | Potency [19] | Potency [16] | Potency [17]

CCCCO
inactive: Potency [1] | Potency [2] | Potency [3] | Potency [4] | Potency [5] | Potency [6] | Potency [18] | Potency [7] | Potency [8] | Potency [9] | Potency [10] | Potency [11] | Potency [12] | Potency [13] | Potency [14] | Potency [15] | Potency [16] | Potency [17]

c1ccccc1
inactive: Potency [1] | Potency [2] | Potency [3] | Potency [20] | Potency [9] | Potency [10] | Potency [11] | Potency [12] | Potency [13] | Potency [14] | Potency [15] | Potency [16] | Potency [17]

CC(CC=O)c1ccccc1 (stereo not given)
inactive: Potency [1] | Potency [2] | Potency [3] | Potency [4] | Potency [5] | Potency [18] | Potency [7] | Potency [8] | Potency [9] | Potency [10] | Potency [11] | Potency [12] | Potency [13] | Potency [14] | Potency [15] | Potency [19] | Potency [16] | Potency [17]

C=CC(=O)OCCOc1ccccc1
inactive: Potency [1] | Potency [2] | Potency [3] | Potency [4] | Potency [5] | Potency [6] | Potency [18] | Potency [7] | Potency [8] | Potency [9] | Potency [10] | Potency [11] | Potency [16] | Potency [17]

CCC1(c2cnc[nH]2)Cc2ccccc2C1
inactive: Potency [1] | Potency [2] | Potency [3] | Potency [20] | Potency [9] | Potency [10] | Potency [11] | Potency [12] | Potency [13] | Potency [15] | Potency [16] | Potency [17]

C=CC(C)(CCC=C(C)C)OC(=O)CC(C)C (stereo not given)
inactive: Potency [1] | Potency [2] | Potency [3] | Potency [6] | Potency [18] | Potency [7] | Potency [9] | Potency [10] | Potency [11] | Potency [12] | Potency [13] | Potency [14] | Potency [16] | Potency [17]

CCCCCCCCCC[N+](C)(CCCCCCCCCC)CCC[Si](OC)(OC)OC
active: Potency [1] 21.7 µM
inactive: Potency [2] | Potency [3] | Potency [20] | Potency [9] | Potency [10] | Potency [11] | Potency [12] | Potency [15] | Potency [16]

C=Cc1ccncc1
inactive: Potency [1] | Potency [2] | Potency [3] | Potency [4] | Potency [5] | Potency [6] | Potency [18] | Potency [7] | Potency [8] | Potency [9] | Potency [10] | Potency [11] | Potency [13] | Potency [14] | Potency [15] | Potency [19] | Potency [16] | Potency [17]

Cc1c(N)c(=O)n(-c2ccccc2)n1C
inactive: Potency [1] | Potency [2] | Potency [3] | Potency [6] | Potency [18] | Potency [7] | Potency [9] | Potency [10] | Potency [11] | Potency [13] | Potency [14] | Potency [15] | Potency [19] | Potency [16] | Potency [17]

CCCCCOC(=O)c1ccc(O)cc1
active: Potency [9] 9.54 µM
inactive: Potency [1] | Potency [2] | Potency [3] | Potency [20] | Potency [18] | Potency [7] | Potency [12] | Potency [15] | Potency [19] | Potency [16] | Potency [17]

CC(C)c1ccccc1
inactive: Potency [1] | Potency [2] | Potency [3] | Potency [4] | Potency [5] | Potency [6] | Potency [7] | Potency [8] | Potency [9] | Potency [11] | Potency [12] | Potency [13] | Potency [17]

CC1=CC(=C(c2ccc(N)cc2)c2ccc(N)cc2)C=CC1=N
inactive: activity change, negative = cytotoxicity [1] -10.2% [at 8.39 µM] | activity change [2] -1.28% [at 5.22 µM, active compounds read high] | activation [3] 0.102% [at 6.97 µM] | activation [4] -13.4% [at 5.99 µM] | activation [5] -2.26% [at 5.99 µM] | activity change, negative = cytotoxicity [6] -13.2% [at 5.99 µM] | activity change, negative = cytotoxicity [7] -0.979% [at 5.99 µM] | activation [8] -2.87% [at 5.99 µM] | activity, negative = inhibition [9] 14.5% [at 5.62 µM] | activation [10] 2.32% [at 7.02 µM] | activity, negative = inhibition [11] -8.08% [at 5.58 µM] | activation [12] -0.812% [at 6.97 µM] | activation [13] -0.0749% [at 8.39 µM] | activity change, negative = inhibition [14] -12.2% [at 8.39 µM] | activity change, negative = inhibition [15] -4.98% [at 8.39 µM] | activation [19] -33.8% [at 8.39 µM] | activation [16] -0.554% [at 8.39 µM] | activity change, negative = inhibition [17] 0.406% [at 8.38 µM]

CC(C)(C)Cl
inactive: Potency [1] | Potency [2] | Potency [3] | Potency [6] | Potency [18] | Potency [7] | Potency [9] | Potency [10] | Potency [11] | Potency [12] | Potency [13] | Potency [14] | Potency [15] | Potency [19] | Potency [16] | Potency [17]
